Source: publication PMC7862700, “An all-to-all approach to the identification of sequence-specific readers for epigenetic DNA modifications on cytosine”

Legend:
Assay in all cases: DAPPL (digital affinity profiling via proximity ligation, sequencing); 10 mM Tris-HCl pH 7.5, 50 mM NaCl, 1 mM DTT, 4% glycerol, room temperature, 30 min; GST-TFs on glutathione beads, 16-mer random dsDNA library, 0.1% formaldehyde crosslink after washing; high values mean tight binding
[1] = molecular target: T1, FEV (Homo sapiens, UniProt Q99581 1-238); conditions: protein: recombinant; tags: N-terminal GST; dsDNA, one strand shown
T1 sequence: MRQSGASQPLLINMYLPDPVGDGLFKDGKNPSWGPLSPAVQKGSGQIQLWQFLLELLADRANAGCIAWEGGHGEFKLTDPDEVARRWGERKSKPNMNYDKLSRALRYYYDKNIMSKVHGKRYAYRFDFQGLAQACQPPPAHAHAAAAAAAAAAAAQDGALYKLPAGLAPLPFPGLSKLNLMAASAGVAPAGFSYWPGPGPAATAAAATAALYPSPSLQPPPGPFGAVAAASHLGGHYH
Outline: (§1)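 Human transcription factors fused to GST were expressed in yeast, captured on glutathione beads, given DNA barcodes and pooled with a GST-only negative control. Pools were incubated with 200 nmole of a 16-mer random double-stranded DNA library in Tris/NaCl/DTT/glycerol buffer at room temperature for 30 min. They were then washed, crosslinked with 0.1% formaldehyde, proximity-ligated (BsaI/T4 ligase, 1 h, 37 °C), PCR-amplified and sequenced on an Illumina NextSeq500. Binding signal is each 6-mer's read frequency for a factor divided by its frequency for the GST control.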

[2] = molecular target: ETV5 (Homo sapiens, UniProt P41161 1-510); conditions: protein: recombinant; tags: N-terminal GST; dsDNA, one strand shown
Sequence of ETV5 (P41161 whole entry): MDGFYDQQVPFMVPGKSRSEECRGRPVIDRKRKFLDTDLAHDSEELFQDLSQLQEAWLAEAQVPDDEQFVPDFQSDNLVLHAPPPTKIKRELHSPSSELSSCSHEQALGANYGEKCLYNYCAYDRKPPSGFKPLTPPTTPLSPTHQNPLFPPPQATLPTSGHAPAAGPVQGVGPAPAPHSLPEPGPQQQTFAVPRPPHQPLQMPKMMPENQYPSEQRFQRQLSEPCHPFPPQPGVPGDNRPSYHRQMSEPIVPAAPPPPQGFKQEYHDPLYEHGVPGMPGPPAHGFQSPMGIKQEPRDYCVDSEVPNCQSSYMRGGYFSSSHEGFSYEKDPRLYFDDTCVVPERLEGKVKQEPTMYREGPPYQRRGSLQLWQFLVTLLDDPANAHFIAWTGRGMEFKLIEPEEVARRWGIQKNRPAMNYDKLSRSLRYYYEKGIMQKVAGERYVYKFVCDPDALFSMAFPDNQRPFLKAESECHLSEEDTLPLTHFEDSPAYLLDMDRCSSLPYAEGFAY
Outline: as §1

[3] = molecular target: HSF1 (Homo sapiens, UniProt Q00613 1-529); conditions: protein: recombinant; tags: N-terminal GST; chain copies: 3; dsDNA, one strand shown
Sequence of HSF1 (Q00613 whole entry): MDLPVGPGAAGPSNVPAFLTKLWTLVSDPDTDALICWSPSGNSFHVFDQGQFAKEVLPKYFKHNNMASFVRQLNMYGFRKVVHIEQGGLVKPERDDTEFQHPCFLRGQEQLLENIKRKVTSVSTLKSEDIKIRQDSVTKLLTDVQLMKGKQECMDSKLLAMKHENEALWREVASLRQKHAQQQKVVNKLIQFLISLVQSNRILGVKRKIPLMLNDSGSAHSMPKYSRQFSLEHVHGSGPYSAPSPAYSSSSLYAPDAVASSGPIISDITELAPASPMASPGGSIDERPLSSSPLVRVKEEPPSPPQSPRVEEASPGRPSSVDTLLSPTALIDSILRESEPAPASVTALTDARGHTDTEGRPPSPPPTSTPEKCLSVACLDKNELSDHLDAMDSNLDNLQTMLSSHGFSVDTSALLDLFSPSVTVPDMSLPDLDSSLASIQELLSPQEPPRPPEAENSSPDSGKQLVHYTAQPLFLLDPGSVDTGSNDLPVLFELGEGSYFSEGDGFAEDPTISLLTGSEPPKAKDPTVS
Outline: as §1

[4] = molecular target: T2, SPIC (Homo sapiens, UniProt Q8N5J4 1-248); conditions: protein: recombinant; tags: N-terminal GST; dsDNA, one strand shown
T2 sequence: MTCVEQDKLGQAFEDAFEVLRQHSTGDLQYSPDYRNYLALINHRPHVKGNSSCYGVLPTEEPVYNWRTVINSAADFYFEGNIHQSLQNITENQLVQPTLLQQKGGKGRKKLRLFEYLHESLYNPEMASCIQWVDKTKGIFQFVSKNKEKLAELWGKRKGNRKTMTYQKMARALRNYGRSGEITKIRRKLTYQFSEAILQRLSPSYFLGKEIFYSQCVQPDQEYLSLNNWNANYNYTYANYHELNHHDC
Outline: as §1

[5] = molecular target: ELF4 (Homo sapiens, UniProt Q99607 1-663); conditions: protein: recombinant; tags: N-terminal GST; dsDNA, one strand shown
Sequence of ELF4 (Q99607 whole entry): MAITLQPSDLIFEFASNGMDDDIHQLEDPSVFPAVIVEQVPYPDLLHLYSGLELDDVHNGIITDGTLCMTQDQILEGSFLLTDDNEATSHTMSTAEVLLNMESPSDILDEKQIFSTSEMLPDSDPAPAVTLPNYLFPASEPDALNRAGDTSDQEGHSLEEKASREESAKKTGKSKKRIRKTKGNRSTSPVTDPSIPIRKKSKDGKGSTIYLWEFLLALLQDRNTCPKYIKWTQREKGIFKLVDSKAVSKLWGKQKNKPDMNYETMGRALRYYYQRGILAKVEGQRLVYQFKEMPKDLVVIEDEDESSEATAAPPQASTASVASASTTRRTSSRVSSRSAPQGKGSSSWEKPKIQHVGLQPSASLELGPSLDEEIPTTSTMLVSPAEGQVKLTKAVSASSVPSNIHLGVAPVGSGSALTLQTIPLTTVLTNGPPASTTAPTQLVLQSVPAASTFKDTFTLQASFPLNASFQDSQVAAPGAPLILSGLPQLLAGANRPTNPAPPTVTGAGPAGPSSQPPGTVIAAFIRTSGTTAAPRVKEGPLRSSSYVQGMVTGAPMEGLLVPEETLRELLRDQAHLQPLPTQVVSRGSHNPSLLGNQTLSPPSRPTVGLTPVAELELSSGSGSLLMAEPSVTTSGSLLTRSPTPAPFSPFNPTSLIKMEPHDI
Outline: as §1

[6] = molecular target: T3, ELK4 (Homo sapiens, UniProt P28324-2 1-405); conditions: protein: recombinant; tags: N-terminal GST; dsDNA, one strand shown
T3 sequence: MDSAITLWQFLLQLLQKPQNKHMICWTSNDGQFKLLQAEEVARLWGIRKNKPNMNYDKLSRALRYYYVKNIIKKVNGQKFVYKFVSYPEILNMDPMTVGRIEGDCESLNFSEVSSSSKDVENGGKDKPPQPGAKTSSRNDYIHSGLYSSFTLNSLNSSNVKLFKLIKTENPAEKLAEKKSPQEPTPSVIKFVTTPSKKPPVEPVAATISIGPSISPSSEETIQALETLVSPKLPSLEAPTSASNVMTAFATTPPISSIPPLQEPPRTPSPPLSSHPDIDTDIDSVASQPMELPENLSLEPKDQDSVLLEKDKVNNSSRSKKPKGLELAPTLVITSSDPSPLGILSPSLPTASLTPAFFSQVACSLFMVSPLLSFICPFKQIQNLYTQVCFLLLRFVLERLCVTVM
Outline: as §1

[7] = molecular target: T4, ETV2 (Homo sapiens, UniProt O00321 1-342); conditions: protein: recombinant; tags: N-terminal GST; dsDNA, one strand shown
T4 sequence: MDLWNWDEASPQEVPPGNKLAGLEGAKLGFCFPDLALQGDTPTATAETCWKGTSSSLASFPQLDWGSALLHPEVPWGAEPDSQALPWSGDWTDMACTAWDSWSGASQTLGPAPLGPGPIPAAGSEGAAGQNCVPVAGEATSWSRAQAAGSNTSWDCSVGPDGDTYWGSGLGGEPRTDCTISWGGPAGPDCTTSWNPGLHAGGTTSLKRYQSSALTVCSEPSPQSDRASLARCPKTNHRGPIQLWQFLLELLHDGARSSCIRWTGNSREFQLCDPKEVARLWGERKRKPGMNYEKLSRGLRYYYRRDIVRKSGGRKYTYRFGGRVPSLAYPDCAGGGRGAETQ
Outline: as §1

[8] = molecular target: T5, ELF3 (Homo sapiens, UniProt P78545 1-371); conditions: protein: recombinant; tags: N-terminal GST; dsDNA, one strand shown
T5 sequence: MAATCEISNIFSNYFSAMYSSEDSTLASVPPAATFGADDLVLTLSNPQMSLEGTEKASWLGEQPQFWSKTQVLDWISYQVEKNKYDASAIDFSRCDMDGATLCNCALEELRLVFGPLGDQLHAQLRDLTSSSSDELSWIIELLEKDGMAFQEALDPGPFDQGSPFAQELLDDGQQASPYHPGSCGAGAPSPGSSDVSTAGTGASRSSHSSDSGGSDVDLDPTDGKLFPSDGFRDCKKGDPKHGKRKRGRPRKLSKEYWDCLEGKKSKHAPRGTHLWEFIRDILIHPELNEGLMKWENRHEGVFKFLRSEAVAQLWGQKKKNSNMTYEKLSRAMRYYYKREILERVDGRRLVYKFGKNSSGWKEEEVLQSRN
Outline: as §1

[9] = molecular target: CRX (Homo sapiens, UniProt O43186 1-299); conditions: protein: recombinant; tags: N-terminal GST; dsDNA, one strand shown
Sequence of CRX (O43186 whole entry): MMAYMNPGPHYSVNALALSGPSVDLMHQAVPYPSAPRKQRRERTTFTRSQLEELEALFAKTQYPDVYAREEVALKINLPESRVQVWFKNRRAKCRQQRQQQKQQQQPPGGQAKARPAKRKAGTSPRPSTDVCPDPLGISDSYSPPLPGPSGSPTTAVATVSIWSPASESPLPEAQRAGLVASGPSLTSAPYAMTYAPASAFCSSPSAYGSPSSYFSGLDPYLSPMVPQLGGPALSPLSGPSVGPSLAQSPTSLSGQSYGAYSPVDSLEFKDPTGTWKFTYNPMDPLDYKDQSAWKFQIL
Outline: as §1

[10] = molecular target: ETV1 (Homo sapiens, UniProt P50549 1-477); conditions: protein: recombinant; tags: N-terminal GST; dsDNA, one strand shown
Sequence of ETV1 (P50549 whole entry): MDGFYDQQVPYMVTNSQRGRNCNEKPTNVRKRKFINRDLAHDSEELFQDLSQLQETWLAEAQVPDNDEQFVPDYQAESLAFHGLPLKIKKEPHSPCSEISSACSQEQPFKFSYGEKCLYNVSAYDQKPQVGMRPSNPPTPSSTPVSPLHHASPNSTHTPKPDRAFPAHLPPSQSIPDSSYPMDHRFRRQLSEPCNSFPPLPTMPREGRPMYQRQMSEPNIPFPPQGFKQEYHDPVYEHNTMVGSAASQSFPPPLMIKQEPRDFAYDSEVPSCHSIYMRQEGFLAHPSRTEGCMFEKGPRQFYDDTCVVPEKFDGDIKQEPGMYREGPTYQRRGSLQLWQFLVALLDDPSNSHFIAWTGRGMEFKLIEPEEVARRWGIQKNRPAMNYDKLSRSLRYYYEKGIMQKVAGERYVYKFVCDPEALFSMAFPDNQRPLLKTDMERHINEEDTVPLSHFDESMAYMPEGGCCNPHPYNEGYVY
Outline: as §1

[11] = molecular target: T6, ERF (Homo sapiens, UniProt P50548 1-548); conditions: protein: recombinant; tags: N-terminal GST; dsDNA, one strand shown
T6 sequence: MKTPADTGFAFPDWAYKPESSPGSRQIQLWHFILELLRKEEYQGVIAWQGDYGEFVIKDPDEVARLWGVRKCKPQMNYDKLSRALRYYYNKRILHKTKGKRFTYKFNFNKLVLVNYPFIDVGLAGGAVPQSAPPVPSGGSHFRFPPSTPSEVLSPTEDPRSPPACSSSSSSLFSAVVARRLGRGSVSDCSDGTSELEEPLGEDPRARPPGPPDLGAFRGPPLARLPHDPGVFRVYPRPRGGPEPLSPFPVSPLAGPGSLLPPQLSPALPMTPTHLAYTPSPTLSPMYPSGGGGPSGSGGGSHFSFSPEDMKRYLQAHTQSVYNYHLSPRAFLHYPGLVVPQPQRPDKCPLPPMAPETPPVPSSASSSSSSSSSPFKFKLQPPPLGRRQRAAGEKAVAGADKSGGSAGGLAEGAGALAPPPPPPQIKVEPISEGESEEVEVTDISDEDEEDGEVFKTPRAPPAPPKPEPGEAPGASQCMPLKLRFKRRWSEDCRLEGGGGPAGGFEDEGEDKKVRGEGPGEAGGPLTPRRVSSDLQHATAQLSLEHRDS
Outline: as §1

[12] = molecular target: T7, ETV3L (Homo sapiens, UniProt Q6ZN32 1-361); conditions: protein: recombinant; tags: N-terminal GST; dsDNA, one strand shown
T7 sequence: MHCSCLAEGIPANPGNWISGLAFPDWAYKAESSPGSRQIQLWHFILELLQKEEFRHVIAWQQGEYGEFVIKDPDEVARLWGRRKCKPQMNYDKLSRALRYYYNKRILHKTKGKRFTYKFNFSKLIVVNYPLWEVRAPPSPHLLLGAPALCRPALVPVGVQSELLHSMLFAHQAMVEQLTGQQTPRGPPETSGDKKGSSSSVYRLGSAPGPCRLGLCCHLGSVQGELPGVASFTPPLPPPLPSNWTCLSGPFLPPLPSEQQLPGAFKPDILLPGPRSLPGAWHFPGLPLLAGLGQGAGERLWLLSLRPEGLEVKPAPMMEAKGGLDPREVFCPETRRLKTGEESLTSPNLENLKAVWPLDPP
Outline: as §1

[13] = molecular target: T8, ETS2 (Homo sapiens, UniProt P15036 1-469); conditions: protein: recombinant; tags: N-terminal GST; dsDNA, one strand shown
T8 sequence: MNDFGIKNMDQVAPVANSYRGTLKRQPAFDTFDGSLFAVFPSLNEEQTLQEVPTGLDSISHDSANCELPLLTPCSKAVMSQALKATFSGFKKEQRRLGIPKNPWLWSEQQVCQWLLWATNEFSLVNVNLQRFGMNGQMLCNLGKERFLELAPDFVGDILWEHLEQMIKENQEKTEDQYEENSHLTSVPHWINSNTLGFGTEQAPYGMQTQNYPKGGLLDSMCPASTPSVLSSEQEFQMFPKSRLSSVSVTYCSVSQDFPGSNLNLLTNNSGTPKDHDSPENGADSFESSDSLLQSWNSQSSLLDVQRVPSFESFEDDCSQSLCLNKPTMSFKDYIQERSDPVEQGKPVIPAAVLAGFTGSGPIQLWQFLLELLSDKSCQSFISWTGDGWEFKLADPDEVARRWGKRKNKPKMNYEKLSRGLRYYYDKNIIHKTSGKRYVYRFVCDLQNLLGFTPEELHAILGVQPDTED
Outline: as §1

[14] = molecular target: T9, SPDEF (Homo sapiens, UniProt O95238 1-335); conditions: protein: recombinant; tags: N-terminal GST; dsDNA, one strand shown
T9 sequence: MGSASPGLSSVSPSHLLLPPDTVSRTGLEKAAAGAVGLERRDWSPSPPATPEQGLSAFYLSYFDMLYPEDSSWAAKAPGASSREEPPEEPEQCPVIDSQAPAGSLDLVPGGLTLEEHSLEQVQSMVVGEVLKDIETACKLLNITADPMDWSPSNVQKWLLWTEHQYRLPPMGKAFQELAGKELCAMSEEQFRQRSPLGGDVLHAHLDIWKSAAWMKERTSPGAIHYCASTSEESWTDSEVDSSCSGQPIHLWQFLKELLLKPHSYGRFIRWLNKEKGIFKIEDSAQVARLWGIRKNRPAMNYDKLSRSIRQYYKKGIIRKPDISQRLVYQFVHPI
Outline: as §1

[15] = molecular target: T10, ETV7 (Homo sapiens, UniProt Q9Y603 1-341); conditions: protein: recombinant; tags: N-terminal GST; dsDNA, one strand shown
T10 sequence: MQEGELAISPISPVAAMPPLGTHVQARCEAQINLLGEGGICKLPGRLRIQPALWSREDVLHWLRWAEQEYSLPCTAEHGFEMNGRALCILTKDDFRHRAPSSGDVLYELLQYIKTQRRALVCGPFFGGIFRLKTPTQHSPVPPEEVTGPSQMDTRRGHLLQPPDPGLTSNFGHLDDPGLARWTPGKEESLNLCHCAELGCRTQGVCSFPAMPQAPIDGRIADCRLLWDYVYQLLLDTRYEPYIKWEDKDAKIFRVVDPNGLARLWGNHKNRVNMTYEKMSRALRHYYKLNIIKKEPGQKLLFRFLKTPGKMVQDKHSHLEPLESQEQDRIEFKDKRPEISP
Outline: as §1

[16] = molecular target: T11, ELF5 (Homo sapiens, UniProt Q9UKW6-2 1-255); conditions: protein: recombinant; tags: N-terminal GST; dsDNA, one strand shown
T11 sequence: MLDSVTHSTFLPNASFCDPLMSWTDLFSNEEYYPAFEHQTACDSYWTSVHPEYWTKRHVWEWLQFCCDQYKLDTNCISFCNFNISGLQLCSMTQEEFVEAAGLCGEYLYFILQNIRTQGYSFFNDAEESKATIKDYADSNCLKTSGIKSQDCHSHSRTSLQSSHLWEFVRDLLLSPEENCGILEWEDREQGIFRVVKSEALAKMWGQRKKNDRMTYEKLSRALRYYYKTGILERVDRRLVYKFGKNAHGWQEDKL
Outline: as §1

[17] = molecular target: T12, ETV3 (Homo sapiens, UniProt P41162-2 1-143); conditions: protein: recombinant; tags: N-terminal GST; dsDNA, one strand shown
T12 sequence: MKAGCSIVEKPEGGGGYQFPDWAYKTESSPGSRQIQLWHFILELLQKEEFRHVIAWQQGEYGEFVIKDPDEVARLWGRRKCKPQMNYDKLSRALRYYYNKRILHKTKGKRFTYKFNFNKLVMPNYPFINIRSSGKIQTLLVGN
Outline: as §1

[18] = molecular target: ETV6 (Homo sapiens, UniProt P41212 1-452); conditions: protein: recombinant; tags: N-terminal GST; dsDNA, one strand shown
Sequence of ETV6 (P41212 whole entry): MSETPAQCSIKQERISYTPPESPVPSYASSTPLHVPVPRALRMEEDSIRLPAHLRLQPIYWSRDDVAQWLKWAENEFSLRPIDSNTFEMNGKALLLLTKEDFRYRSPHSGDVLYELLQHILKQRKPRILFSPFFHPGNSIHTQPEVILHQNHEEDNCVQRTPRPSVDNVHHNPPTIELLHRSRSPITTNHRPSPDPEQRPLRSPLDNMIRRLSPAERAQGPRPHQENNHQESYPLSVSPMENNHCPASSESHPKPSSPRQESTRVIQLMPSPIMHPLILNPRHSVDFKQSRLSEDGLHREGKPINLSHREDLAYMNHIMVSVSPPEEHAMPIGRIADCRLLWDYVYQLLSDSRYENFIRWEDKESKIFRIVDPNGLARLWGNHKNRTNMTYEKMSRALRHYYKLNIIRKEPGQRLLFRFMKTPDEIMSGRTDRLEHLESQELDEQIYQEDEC
Outline: as §1

CTCCTT
binding signal [1]: 1.75 fold enrichment (6-mer frequency, TF over GST control) | binding signal [2]: 1.62 fold enrichment (6-mer frequency, TF over GST control) | binding signal [3]: 1.61 fold enrichment (6-mer frequency, TF over GST control) | binding signal [4]: 1.86 fold enrichment (6-mer frequency, TF over GST control) | binding signal [5]: 1.8 fold enrichment (6-mer frequency, TF over GST control) | binding signal [6]: 1.67 fold enrichment (6-mer frequency, TF over GST control) | binding signal [7]: 1.7 fold enrichment (6-mer frequency, TF over GST control) | binding signal [8]: 1.96 fold enrichment (6-mer frequency, TF over GST control) | binding signal [9]: 1.57 fold enrichment (6-mer frequency, TF over GST control) | binding signal [10]: 1.69 fold enrichment (6-mer frequency, TF over GST control) | binding signal [11]: 1.86 fold enrichment (6-mer frequency, TF over GST control) | binding signal [12]: 1.76 fold enrichment (6-mer frequency, TF over GST control) | binding signal [13]: 1.76 fold enrichment (6-mer frequency, TF over GST control) | binding signal [14]: 1.64 fold enrichment (6-mer frequency, TF over GST control) | binding signal [15]: 1.75 fold enrichment (6-mer frequency, TF over GST control) | binding signal [16]: 1.89 fold enrichment (6-mer frequency, TF over GST control) | binding signal [17]: 1.95 fold enrichment (6-mer frequency, TF over GST control) | binding signal [18]: 1.76 fold enrichment (6-mer frequency, TF over GST control)
